According to PubChem BioAssay (NCI):
The panel holds about 83,000 compounds, 20% with a hit somewhere; the sample as a whole holds those more often.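 Step 1: grow cells in 96-well plates. Step 2: add test compound at a single concentration. Step 3: incubate 48 h. Step 4: record percent growth.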 Unmarked numbers belong to inactive results. The source made the active and inactive calls. How the source made its calls: active means growth percent below 10; inactive means the rest.

system: MDA-MB-468 breast; assay: NCI-60 one-dose screen, 48 h (100 = growth as untreated, 0 = no growth, -100 = all killed); conditions: 10 µM unless noted

| SMILES | growth |
| --- | --- |
| COc1cc(-c2nn(-c3ccc(Br)cc3)cc2CO)ccc1O | 96.1% |
| CCOC(=O)Nc1ccc2c(c1)C(=O)N(CCOC)c1ccccc1O2 | 20.2% |
| CC1CCC2(C(=O)O)CCC3(C)C(=CCC4C5(C)CCC(O)C(C)(C)C5CCC43C)C2C1C (stereo not drawn) | 24.5% |
| O=S(=O)(NCCCNc1cc(-c2cn(-c3ccccc3)nc2-c2cccc(O)c2)ccn1)c1ccc(Br)cc1 | -27.4% (active) |
| OC(c1ccc(Cl)cc1)(c1ccc(Cl)cc1)C(O)(c1ccc(Cl)cc1)c1ccc(Cl)cc1 | 12.6% |
| CC(=O)c1c(-c2ccc(OC(F)(F)F)cc2)nc2ccccn12 | 94.7% |
| COc1ccc(C(=O)/C=C/c2cc3ccccc3[nH]c2=O)cc1 | 17.6% |
| Cc1cc(NCc2cc(Nc3ccnc4cc(Cl)ccc34)ccc2F)nc(N2CCN(c3ccccc3)CC2)n1 | 30.2% |
| O=[N+]([O-])c1ccc(-c2cc3c(Nc4ccc(OCc5cccc(Cl)c5)c(Cl)c4)ncnc3s2)cc1 | 56.2% |
| C=C(C)[C@@H]1CC[C@]2(COP(=O)(OCC)OCC)CC[C@]3(C)[C@H](CC[C@@H]4[C@@]5(C)CC[C@H](OP(=O)(OCC)OCC)C(C)(C)[C@@H]5CC[C@]43C)[C@@H]12 | 22.1% |
| Cc1nc(N)sc1C(=O)NCCO | 96.8% |
| CN(C)c1ccc(-c2c(C#N)c(N)nn2C(=O)c2ccc(NC(=O)c3ccccn3)cc2)cc1 | 119% |
| N#Cc1c(-c2ccco2)nc2c(c(-c3ccccc3)nn2-c2ccccc2)c1-c1ccc(O)cc1 | 92.4% |
